Source: PubChem
Sampled rows, rich in hits. Any-hit rate of the full collection: about 1.2%.
Apoferritin bind – qHTS Assay for Identification of Novel General Anesthetics; 350,000 tested, 0.074% active; Ferritin light chain (Equus caballus), P02791; apoferritin/1-aminoanthracene competitive binding, fluorescence; Potency, µM (top dose mostly 77.5 µM), for inactives: at the top dose activity change, negative = displacement, most hits filed as inhibitors; note: % is set by controls: 0 for no effect and ±100 for the full control effect; nearly all actives have a fitted effect of over 20% in size
Target sequence (P02791 2-175 limits assumed): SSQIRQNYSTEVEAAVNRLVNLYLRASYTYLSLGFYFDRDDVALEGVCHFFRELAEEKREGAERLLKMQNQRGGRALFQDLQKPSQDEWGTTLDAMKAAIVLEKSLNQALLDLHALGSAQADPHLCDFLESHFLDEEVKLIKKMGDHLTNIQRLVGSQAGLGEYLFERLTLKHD
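Horse-spleen apoferritin (10 uM) was mixed with 50% saturated 1-aminoanthracene in PBS, exposed to compounds for 10 min at room temperature, and read for fluorescence (ex 380 nm, em 535 nm). Competitive displacement was fitted with a four-parameter Hill equation.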
GoLoco inh red – qHTS Assay for Inhibitors of RGS12 GoLoco Motif Activity (Red Fluorophore); 230,000 tested, 0.44% active; Gai1:RGS12 GoLoco peptide FP, rhodamine, 10 min; Potency, µM (series often up to 61.6 µM), without a hit: at the top dose activity, negative = inhibition, usual class: inhibitors; active = well fitted inhibition curve with a large enough effect, not every such curve was filed as active; inactive = no such curve, though single readings can be large or run the other way; note: % is set by controls: 0 for no effect and ±100 for the full control effect; nearly all actives have a fitted effect of over 30% in size
Target sequence (P63096 whole entry, looked up): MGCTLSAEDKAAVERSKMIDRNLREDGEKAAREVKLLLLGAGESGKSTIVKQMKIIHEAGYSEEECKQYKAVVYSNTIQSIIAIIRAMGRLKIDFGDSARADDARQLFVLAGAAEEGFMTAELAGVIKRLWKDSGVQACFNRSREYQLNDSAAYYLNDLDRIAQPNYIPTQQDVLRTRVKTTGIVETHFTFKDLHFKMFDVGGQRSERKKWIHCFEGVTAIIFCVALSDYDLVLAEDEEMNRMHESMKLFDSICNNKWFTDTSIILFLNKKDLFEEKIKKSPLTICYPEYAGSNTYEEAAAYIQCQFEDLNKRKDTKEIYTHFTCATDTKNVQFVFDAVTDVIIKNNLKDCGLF
BRCA1 expr act – qHTS Assay to Identify Small Molecule Activators of BRCA1 Expression; MCF7-BRCA1-FFLuc reporter, luminescence, 48 h; response scale: scaled: vehicle 0%, 10 µM genistein 100%; Potency, µM (series often up to 46.1 µM), for inactives: at the highest dose activation, usual class: activators; 380,000 tested, 1.1% active; AID 624202, 2012; note: nearly all actives have a fitted effect of over 80% in size
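MCF7-BRCA1-FFLuc, 2000 cells/well; 2 h attach, 37 °C/5% CO2; compound 48 h; luciferase substrate 15 min; luminescence end-point. Norm. to genistein 10 microM max activation and DMSO; concentration-response curves fitted.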
ERG Ets-DNA blk – qHTS for Small Molecule Inhibitors of the ERG Ets/DNA interaction; Transcriptional regulator ERG (Homo sapiens), P11308; fluorescence polarization, His-ERG Ets domain / labelled DNA; Potency, µM (titrated, usually from 76.9 µM), inactives show at the highest dose FP activity, negative = inhibition, most hits filed as inhibitors; 370,000 tested, 0.028% active; AID 624246, 2012; active = well fitted inhibition curve with a large enough effect in the polarisation, with a control signal flat; inconclusive = small, poorly fitted or top-dose-only effect, or effect the other way, or a change in a side signal; inactive = no such curve, though single readings can be large or run the other way; the % refers to the polarisation;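 note: polarization taken with two DNA probes labelled with fluorescein and Texas red; % of control where 0% means no effect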
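His-tagged ERG Ets domain (1 uM in the protein solution; 300mM KCl, 50mM Tris-HCl, 1mM EDTA, 1mM DTT, pH 7.5) received compound, then a probe mix of 5 nM fluorescein-DNA and 100nM Texas-615-DNA. Fluorescence polarization was read for both dyes.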
* marks the source's active call; other numbers are inactive results; i = inactive; ? = inconclusive; . = no result given; [ ] = another dose, or the depositor's remark. Unless noted, calls come from the whole dose curve; as a rule, active = well fitted curve in the direction sought with a large enough effect; inconclusive = small, poorly fitted or top-dose-only effect, or another doubt; inactive = no such curve, though single readings can be large; an effect the other way counts as inactive or inconclusive. Potency is the fitted concentration of half-maximal effect.

SMILES	Apoferritin bind	GoLoco inh red	BRCA1 expr act	ERG Ets-DNA blk
Cc1cc(N/N=C/c2cccc(Cl)c2)nc(-n2nc(C)cc2C)n1	5%	5%	-75%	-11%
COc1cccc2c1CCCC2CCCN1CCN(C2CCCCC2)CC1 (stereo not given)	-2%	.	.	.
O=C(COc1ccc(Br)cc1Cl)NC(=O)Nc1ccc2c(c1)OCCO2	-10%	2%	11µM*	3%
CCOC(=O)c1cc(-c2ccc(OC)cc2)n[nH]1	2%	4%	11µM*	4%
Clc1cccc(CSc2ncnc3c2ncn3C2CCCCO2)c1 (stereo not given)	.	.	5.6µM*	-4%
COc1ccc(-c2nnn(Cc3ccccc3)n2)cc1	-7%	.	10µM*	-1%
CN(C)c1ccc(N=Nc2ccc(/C=C/c3ccnc4ccccc34)cc2)cc1	.	.	46%	.
CCN(CC1CCCO1)C(=O)c1cc(COc2cc(C)c(Cl)c(C)c2)on1 (stereo not given)	?	.	6.3µM*	7%
Cn1cc(Cl)c(C(=O)Nc2nc3ccc(Cl)cc3s2)n1	-12%	-3%	13µM*	.
N#CC(C(=O)c1ccco1)c1ccccn1 (stereo not given)	0%	-8%	14µM*	.
Cc1ccc(Nc2nc(C(=O)N3CCC(C(=O)N4CCN(C)CC4)CC3)cs2)cc1	-13%	9%	0%	-4%
O=C(Nc1ccc([N+](=O)[O-])cc1)Nc1ccon1	-7%	.	-30%	3%
Cc1ccc(-c2nc3cc(Cl)ccc3o2)cc1NC(=O)COc1ccccc1C	.	.	2%	.
COC(=O)C(C(C)=O)C1c2ccccc2C=C(C)N1C(=O)OC (stereo not given)	.	2%[14.2 µM]	.	.
O=C(O)/C=C/C(=O)Nc1ccc2c(c1)C(=O)c1ccccc1C2=O	-6%	-22%	11µM*	-10%
O=C(NC(Cc1ccccc1)C(=O)O)C1CCCCC1 (stereo not given)	-5%	-11%	29%	-6%
CSCC[C@H](NC(=O)[C@H](CC(C)C)NC(=O)CNC(=O)[C@H](Cc1ccccc1)NC(=O)[C@H](Cc1ccccc1)NC(=O)[C@H](CCC(N)=O)NC(=O)[C@H](CCC(N)=O)NC(=O)[C@@H]1CCCN1C(=O)[C@H](CCCCN)NC(=O)[C@@H]1CCCN1C(=O)[C@@H](N)CCCN=C(N)N)C(N)=O	-14%	.	.	.
O=S(=O)(c1ccc2c(Cl)cccc2c1)N1CCN(c2nc(-c3cccs3)nc3ccccc23)CC1	.	.	-13%	.
O=C(CSc1nnc(NC2CCCCC2)s1)Nc1ccc2c(c1)C(=O)c1ccccc1C2=O	-9%	20%	4.5µM*	7%
O=C(NCc1ccccn1)Nc1ccccc1Cl	-9%	.	66%	9%
Cc1ccc(Nc2nc(COC(=O)C3CC3)cs2)cc1	?	46%	10µM*	-1%
O=C(N/N=C1\CCCc2ccccc21)c1ccccc1Cl	-20%	5%	10µM*	5%
c1ccc(-n2nnc(-c3cccnc3)n2)cc1	-16%	0%	7.9µM*	-7%
CCOc1ccc(-c2nnc(N)s2)cc1	-3%	7%	?	.
CCOc1ccccc1-c1nnc2n1N=C(c1cc(OC)cc(OC)c1)CS2	-21%	.	.	.
SMILES	Apoferritin bind	GoLoco inh red	BRCA1 expr act	ERG Ets-DNA blk
COc1cccc2cc(CC(=O)c3ccc(C)c(C)c3)c(=O)oc12	-12%	.	11µM*	12%
COCO[C@H]([C@@H](C)C=C(Br)Br)[C@@H](C)COCc1ccc(OC)cc1	5%	.	.	.
CC(=O)NC1CCCC1C#N (stereo not given)	.	.	5%	.
O=c1c(=Nc2ccccc2O)c(=O)c2ccccc12	?	4%	11µM*	-5%
Brc1ccc(-c2nnc(-c3cccc(Br)c3)o2)cc1	-17%	-10%	65%	-1%
CC(=O)c1ccc(OC(C)c2nc3ccccc3s2)cc1 (stereo not given)	4%	.	6.3µM*	-2%
COc1ccc(/C=C/c2cnc3ccccc3n2)cc1OC	.	.	-27%	.
CCC(C)c1ccc(NC(=O)c2cccnc2)cc1 (stereo not given)	-8%	-5%	3.5µM*	0%
Cc1cc(C(=O)N/N=C/c2ccc(C)s2)n[nH]1	-7%	.	7.1µM*	-9%
CCN1CCN(Cc2ccccc2NC(=O)Nc2ccc(C)cc2)CC1	0%	2%	6.3µM*	-16%
N=C1C(c2nc3ccccc3s2)=C(O)CN1Cc1ccco1	-9%	1%	7.1µM*	1%
CCc1sc(C(=O)Nc2ccc3nc(C)sc3c2)cc1C	.	.	3.2µM*	-2%
CCOC(=O)c1cc(-c2ccc3c(c2)OCCO3)n[nH]1	-22%	0%	?	14%
COc1ccc(CC(=O)OCC(=O)Nc2ccc(C(=O)Nc3ccc(OC)cc3)cc2)cc1	-4%	5%	11µM*	-3%
COCc1cc(C)nc2sc(C(=O)Nc3cccc(OC)c3)c(N)c12	-4%	.	2.5µM*	6%
NCC(O)COc1cccc2ccccc12 (stereo not given)	-5%	4%	.	.
CSc1ccccc1OCc1cc(C(=O)N2CCN(c3ccccc3)CC2C)no1 (stereo not given)	-7%	.	13µM*	8%
COC(=O)c1c(-c2ccccc2)csc1N1C(=O)Nc2ccccc2N1O	-3%	5%	7.9µM*	-11%
Nc1ccc2c3c(cccc13)C(=O)N(c1ccccc1)C2=O	127%	-23%	14%	25µM*
COc1cccc(C(=O)Nc2nnc(Cc3ccc(OC)c(OC)c3)s2)c1	10%	3%	-11%	-4%
Cc1ccc2c(Cl)c(C(=O)NC3CC3)sc2c1	-4%	.	2.8µM*	-2%
O/N=C(/C[n+]1cccc(Br)c1)c1ccc2ccccc2c1	.	.	-4%	.
CC(C)Sc1nc(N)nc(-c2cccs2)c1C#N	-13%	0%	4µM*	-7%
O=C(Cn1c2[n+](c3ccc(C(F)(F)F)cc31)CCCCC2)Nc1ccccc1	-15%	3.2µM*	-33%	0%
C[C@]12CC[C@H](O)CC1=CC[C@H]1[C@@H]2CC[C@@]2(C)C(N(CCO)CCO)CC[C@@H]12 (stereo not given in full)	.	2%[14.2 µM]	.	.
SMILES	Apoferritin bind	GoLoco inh red	BRCA1 expr act	ERG Ets-DNA blk
Cc1cc(S(=O)(=O)NCCc2ccccc2)c(C)s1	8.9µM*	-3%	1%	-2%
Cc1cc(C(F)(F)F)c(C#N)c(N2CCOCC2)n1	-1%	1%	-1%	0%
CC(=O)c1cccc(NC(=O)Nc2ccc3c(c2)CCC3)c1	-10%	.	7.1µM*	12%
O=C(Nc1ccc(N2CCN(C(=O)c3ccco3)CC2)cc1)c1cc(Br)ccc1Cl	.	.	-60%	-5%
O=C(COc1ccc(Br)cc1)c1ccc2c(c1)CCCC2	?	0%	19%	-2%
CCOc1cccc(Nc2ccc([N+](=O)[O-])cn2)c1	?	.	74%	3%
Cc1cc(C(=O)N/N=C/c2ccc([N+](=O)[O-])s2)n[nH]1	2%	-2%	-82%	15%
CC(=O)n1nc(-c2ccc(C)cc2)nc1NCc1ccc(F)cc1	-6%	-2%	3.2µM*	-5%
Cc1cccc(NC(=O)CNc2cc(C)ccc2C)c1	-19%	1%	13µM*	-4%
CCCC(C)NS(=O)(=O)c1ccccc1 (stereo not given)	?	5%	-5%	.
COc1ccc(NC(=O)c2ccccc2)c([N+](=O)[O-])c1	-12%	5%	7.9µM*	10%
O=C(Nc1ccc2nc(-c3ccccc3)[nH]c2c1)c1ccco1	-9%	-1%	?	0%
